Reference: publication PMC4336329 (PLoS ONE, 2015)
The campaign covered roughly 310,000 compounds. About 14,000 (4.5%) showed an effect of 50% or more. The effect is printed as a negative number. The sample holds strong results, similar compounds and a random draw of the others, so the mix is not that of the screen.

molecular target: human ether-à-go-go-related gene (hERG) potassium channel (human, UniProt Q12809); test: primary screen, population patch clamp on CHO cells stably expressing hERG; higher = less effect of the substance
Sequence (Q12809 whole entry, looked up): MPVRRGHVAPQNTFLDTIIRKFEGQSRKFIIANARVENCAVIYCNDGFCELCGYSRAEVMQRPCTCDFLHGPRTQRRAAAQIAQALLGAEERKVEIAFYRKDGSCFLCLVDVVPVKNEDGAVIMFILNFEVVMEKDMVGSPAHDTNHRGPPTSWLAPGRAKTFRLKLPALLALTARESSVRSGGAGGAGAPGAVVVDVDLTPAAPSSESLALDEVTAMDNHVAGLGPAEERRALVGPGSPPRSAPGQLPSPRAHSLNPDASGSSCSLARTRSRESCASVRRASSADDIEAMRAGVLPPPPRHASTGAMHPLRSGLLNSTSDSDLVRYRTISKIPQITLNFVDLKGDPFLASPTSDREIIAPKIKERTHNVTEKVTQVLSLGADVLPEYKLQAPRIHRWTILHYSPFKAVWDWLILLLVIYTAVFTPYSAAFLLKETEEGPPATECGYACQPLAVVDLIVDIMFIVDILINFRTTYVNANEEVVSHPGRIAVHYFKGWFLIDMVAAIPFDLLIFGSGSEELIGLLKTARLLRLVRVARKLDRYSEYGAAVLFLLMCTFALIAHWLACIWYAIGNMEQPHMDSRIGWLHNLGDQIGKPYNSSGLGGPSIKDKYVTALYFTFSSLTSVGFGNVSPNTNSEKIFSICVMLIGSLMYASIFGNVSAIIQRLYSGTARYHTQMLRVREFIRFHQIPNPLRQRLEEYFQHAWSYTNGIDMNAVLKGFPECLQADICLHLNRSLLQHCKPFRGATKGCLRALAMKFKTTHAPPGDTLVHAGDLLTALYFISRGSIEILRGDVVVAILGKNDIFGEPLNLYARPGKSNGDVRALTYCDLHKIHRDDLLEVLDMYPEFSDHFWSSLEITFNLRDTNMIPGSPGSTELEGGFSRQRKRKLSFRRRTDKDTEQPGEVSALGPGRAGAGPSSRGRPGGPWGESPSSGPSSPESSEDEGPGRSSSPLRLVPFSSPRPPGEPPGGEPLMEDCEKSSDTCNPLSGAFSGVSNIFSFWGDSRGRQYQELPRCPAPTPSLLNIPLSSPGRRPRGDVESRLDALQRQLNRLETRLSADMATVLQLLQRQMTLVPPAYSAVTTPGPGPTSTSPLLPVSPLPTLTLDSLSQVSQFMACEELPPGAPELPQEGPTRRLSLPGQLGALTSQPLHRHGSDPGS
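Further: peak tail current of the secondary pulse compared with the same well before compound.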

| Compound | hERG current change (%, negative = inhibition) at 10uM |
| --- | --- |
| CCCNc1c(NS(=O)(=O)c2ccc(C(C)(C)C)cc2)c(=O)oc2ccccc12 | 10.8% |
| Cc1ccc(CN2CCC(NC(=O)c3ccccc3)CC2)cc1 | -75% |
| Nc1cccnc1S(=O)(=O)c1cccc(C(F)(F)F)c1 | 5.59% |
| CCN(C(=O)COC(=O)c1ccc2ccccc2c1)c1c(N)n(Cc2ccccc2)c(=O)[nH]c1=O | 14.1% |
| Cc1ccc(NC(=O)Cn2ccsc2=N)c([N+](=O)[O-])c1.Cl | 35.1% |
| CC(C)c1ccc(NNC(=O)C2CCC2)cc1 | 3.84% |
| CCCCNC(=O)CN(CCc1ccccc1)S(C)(=O)=O | -12.6% |
| Cc1csc(NC(=O)CSc2nnc(-c3ccoc3C)n2C(C)c2ccccc2)n1 (stereo not drawn) | -74.1% |
| O=C(NCc1ccccn1)c1cccc(NS(=O)(=O)c2ccc(Br)cc2)c1 | -19.8% |
| Cc1ccc(-n2c3c(cc(C(=O)NCc4ccco4)c2=O)C(=O)CC(C)(C)C3)cc1 | -6.38% |
| Cc1ccc(C(=O)Nc2ccc(S(=O)(=O)N3CCOCC3)cc2)cc1Br | 3.46% |
| NC(=O)C1CCN(CC(=O)Nc2ccccc2N2CCOCC2)CC1 | 3.15% |
| NC(=S)N/N=C1/CCSc2ccc3ccccc3c21 | -23.4% |
| COc1ccc2c(C(=O)c3ccc(C)cc3)n(Cc3ccc(C(N)=O)cc3)[n+]([O-])c2c1 | -12.5% |
| Cc1ccc(Nc2nc(N)nc(CSc3nnnn3-c3ccccc3)n2)cc1 | 4.49% |
| O=[N+]([O-])c1ccc2c(c1)nc1n2CCSC1 | -19.2% |
| COc1ccccc1NC(=O)C(C)N(C)CCOc1ccccc1 (stereo not drawn) | 16.5% |
| COCCNCCCCOc1ccc(Br)cc1C.O=C(O)C(=O)O | -36.7% |
| COc1cc(/C=N/NC(=O)C2CCN(CC(O)COCc3ccccc3)CC2)cc(OC)c1OC (stereo not drawn) | -71.7% |
| CCOC(=O)c1c(N)n(Cc2ccccc2)c2nc3ccccc3nc12 | -29.6% |
| CCN1CCCC1CNC(=O)c1ccc(Sc2ccc(F)cc2)c([N+](=O)[O-])c1 (stereo not drawn) | -66.5% |
| CC(C)C(=O)NNC(=O)c1csc(CS(=O)(=O)c2ccc(Cl)cc2)n1 | -1.62% |
| CCOC(=O)c1c(C)[nH]c(C)c1C(=O)COC(=O)c1nc2nccc(C)n2n1 | 24.8% |

| Compound | hERG current change (%, negative = inhibition) at 10uM |
| --- | --- |
| O=C(CSc1nnc(-c2ccco2)n1Cc1ccccc1)c1ccccc1 | -18.4% |
| CCN1CCN(CCCNC(=O)c2cc3sccc3n2CC)CC1 | -40.8% |
| O=C(NCc1ccc2c(c1)OCO2)c1ccc(CSCc2cccc(Cl)c2)o1 | -11.1% |
| CCC(=O)c1ccccc1OCCCCn1cncn1.O=C(O)C(=O)O | 4.82% |
| CN(Cc1ccccc1)C(=O)c1ccccc1NC(=O)c1ccco1 | 20% |
| COc1cc([N+](=O)[O-])ccc1NC(=O)CN(C)C | -15.9% |
| COc1cccc(/C=N/NC(=O)c2[nH]c(C)c(C(=O)N/N=C/c3cccc(OC)c3O)c2C)c1O | 11.7% |
| O=C(CSc1nc2ccccc2[nH]1)c1ccco1 | -4.74% |
| O=C(CCC(=O)N1CCOc2ccc(Cl)cc21)NCCCN1CCC(Cc2ccccc2)CC1 | -75% |
| CC(NCc1ccc(S(N)(=O)=O)cc1)C(=O)Nc1cccc(Cl)c1 (stereo not drawn) | -8.15% |
| CC(C)CN=Cc1c(O)c([N+](=O)[O-])cc2oc3c(c12)CCCC3 | 0.113% |
| CCOc1ccc(/C=C/[N+](=O)[O-])c2ccccc12 | -8.67% |
| CN(Cc1ccccc1)C(=O)COC(=O)C1CCN(S(=O)(=O)c2ccc(Cl)c(C(F)(F)F)c2)CC1 | -15.8% |
| CCOc1ccccc1NC(=O)c1sc2nc(C)nc(N3CCOCC3)c2c1C | -14.4% |
| COc1ccc(NC(=O)C2CCCN(c3ncccn3)C2)cc1 (stereo not drawn) | 3.4% |
| COc1ccc(CN2CCCC(C(=O)c3ccc(SC)cc3)C2)cc1Cn1cccn1 (stereo not drawn) | -80.3% |
| O=C(CCN1CCOCC1)NCC(=O)Nc1ccc(Br)cc1C(=O)c1ccccc1 | -49.5% |
| CCCc1nc(SCC(N)=O)[nH]c(=O)c1CC | 7.34% |
| COc1ccccc1N1CCN(CC(O)c2ccc3cc[nH]c3c2)CC1 (stereo not drawn) | -69.3% |
| COc1ccc(SCCN2CC[C@@H](NC(=O)OCc3ccccc3)CCC2=O)cc1 | -54.4% |
| COc1cc(C)c(Br)cc1S(=O)(=O)NCCN1CCOCC1 | 12.5% |
| O=C(O)CC1c2ccccc2CCN1S(=O)(=O)c1ccc(F)cc1 (stereo not drawn) | 8.32% |
